Compound activity from PubChem.
CtBP-E1A inh = blocks the CtBP interaction with E1A; AlphaScreen GST-E1A/His-CtBP binding, 1536-well; stronger effect = lower value; activity change, % (no concentration beside the values); actives 0.49% (n = 340,000); AID 651724; in the data active = activity change below about -65%; inconclusive = mostly about -30% to -63%
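GST-E1A and His-tagged CtBP (125 nM each as 5X stock) were preincubated with pin-transferred compound for 2 h at 37 °C in the dark, then glutathione donor and nickel acceptor beads were added for 1 h before AlphaScreen reading.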
Eya2 phos inh = inhibitors of human Eya2 phosphatase activity | AID 488837 | O00167 | recombinant Eya2, OMFP fluorescence dephosphorylation (OMFP is methylfluorescein phosphate) | Potency, µM (top dose mostly 76.9 µM), most hits filed as inhibitors | actives 0.006% (n = 330,000)
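Eya2 (0.2 uM) preincubated 10 min at ambient with compound, then OMFP substrate added at 50 uM; 10 min reaction in 50 mM HEPES pH 7.5, 50 mM NaCl, 5 uM MgCl2, 0.05% BSA, 1 mM DTT. Fluorescence read at Ex 485/Em 525 nm.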
GALK inhibitor = blocks human galactokinase activity; P51570; actives 0.007% (n = 270,000); Potency, µM (top dose mostly 57.5 µM), usual class: inhibitors; Purified GALK, Kinase-Glo residual ATP luminescence
Target sequence (P51570 whole entry, looked up): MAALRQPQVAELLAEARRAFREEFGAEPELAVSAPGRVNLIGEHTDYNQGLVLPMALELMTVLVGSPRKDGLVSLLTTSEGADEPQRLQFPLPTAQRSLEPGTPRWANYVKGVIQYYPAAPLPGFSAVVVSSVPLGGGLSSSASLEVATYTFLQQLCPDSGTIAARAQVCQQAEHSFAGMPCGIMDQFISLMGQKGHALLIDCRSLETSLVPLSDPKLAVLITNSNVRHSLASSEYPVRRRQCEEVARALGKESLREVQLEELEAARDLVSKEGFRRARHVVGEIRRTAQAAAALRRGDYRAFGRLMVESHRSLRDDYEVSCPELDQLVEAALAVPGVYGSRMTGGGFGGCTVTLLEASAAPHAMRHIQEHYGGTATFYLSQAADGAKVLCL
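ATP-depletion format; final 35 uM ATP, 100 uM D-galactose, 5 nM enzyme; pH 8.0 HEPES/Mg2+ buffer; 60 min RT; luminescence read 10 min after detection reagent.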
TrxR1 substrate = rat thioredoxin reductase 1 substrate activity; O89049; actives 0.01% (n = 390,000); AID 588456; purified TrxR1 substrate turnover, NADPH consumption readout; Potency, µM (highest dose often 114 µM); also: nearly all actives have a fitted effect of over 50% in size
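Rat TrxR1, dispensed at 90 nM, was prereduced with 400 uM NADPH (final) for 5 min at ~22 deg C, then incubated with compound 15 min before 400 uM selenite. A first-read NADPH fluorescence drop versus no-compound background flagged substrates.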
Six1-Eya2 inh = inhibitors of human Six1/Eya2 interaction | Q15475+O00167 | AlphaScreen GST-Six1/His-Eya2 binding, biochemical; stronger effect = lower value | activity change, % (concentration not given with the values) | actives 0.56% (n = 360,000) | AID 651725; in the data active = activity change below about -65%; inconclusive = mostly about -30% to -63%
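AlphaScreen luminescence read after one hour at 37 °C in darkness. Pin-transferred compounds met GST-Six1 and His-Eya2 protein (5X stock 250 nM/500 nM) plus glutathione donor and Ni-chelate acceptor beads (5X, 50 ug/mL).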
rTrxR1 inhibitor = blocks rat thioredoxin reductase 1 | O89049 | Potency, µM (titrated, usually from 114 µM), most hits filed as inhibitors | recombinant rTrxR1, NADPH fluorescence consumption, selenite substrate | actives 1% (n = 390,000); also: nearly all actives have a fitted effect of over 65% in size
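Rat TrxR1 (90 nM in the dispensed reagent) was pre-reduced with 400 uM NADPH for 5 min at room temperature, then incubated with compound for 15 min. After 400 uM selenite was added, NADPH fluorescence (Ex 340/Em 450 nm) was followed for 8 min.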
Of the large screens only hits and unclear results are named; the others gave an inactive call. Sampled rows, rich in hits. Any-hit rate of the full collection: about 1.5%. Unless noted, calls follow the shape of the dose curve; as a rule, active = well fitted curve in the direction sought with a large enough effect; inconclusive = small, poorly fitted or top-dose-only effect, or another doubt; inactive = no such curve, though single readings can be large; an effect the other way counts as inactive or inconclusive.

CSCCC(NC(C)=O)C(=O)Oc1ccc2c3c(c(=O)oc2c1)CCCC3 (stereo not given)	rTrxR1 inhibitor 50µM
O=C(NC(c1ccc(F)cc1)c1ccc2ccccc2n1)C1CCN(Cc2ccc3ccccc3n2)CC1 (stereo not given)	CtBP-E1A inh inconclusive (no result: Eya2 phos inh, GALK inhibitor, TrxR1 substrate, rTrxR1 inhibitor)
C(=N\Nc1nc2ccccc2[nH]1)/c1cccc2cccnc12	Six1-Eya2 inh -84 (no result: CtBP-E1A inh)
O=C(CC(c1ccco1)S(=O)(=O)c1ccccc1)c1ccc(F)cc1 (stereo not given)	rTrxR1 inhibitor 50µM
Cc1cc(C)cc(N2C(=O)CC(Sc3ccccc3C(=O)O)C2=O)c1 (stereo not given)	Eya2 phos inh inconclusive
N#C/C(=C\c1cccs1)C(=O)c1ccccc1Cl	rTrxR1 inhibitor 13µM
COc1ccccc1S(=O)Cc1ccc(C(=O)NCCc2ccc(Cl)cc2)o1 (stereo not given)	rTrxR1 inhibitor 18µM
Cc1ccc(C(=O)N/C(=C\c2ccco2)C(=O)NCCCn2ccnc2)cc1	Six1-Eya2 inh -76.7
CCCC(=O)C1=C(N(C)c2ccccc2)CC(C)(C)CC1=O	none
Oc1c(CN2CCOCC2)cc(CN2CCOCC2)c(O)c1O	none (no result: Eya2 phos inh, GALK inhibitor)
COC(=O)CN1C(=O)CSc2ccc(S(=O)(=O)Nc3ccccc3)cc21	none (no result: CtBP-E1A inh, Eya2 phos inh, GALK inhibitor, Six1-Eya2 inh)
Nc1ccccc1SC1CC(=O)N(c2ccc3c(c2)OCO3)C1=O (stereo not given)	none
Cc1ccn2c(Nc3ccc4c(c3)OCO4)c(-c3ccccn3)nc2c1	CtBP-E1A inh -81, Six1-Eya2 inh -88
COc1cc2nc(N3CCN(C)CC3)nc(NC(C)C)c2cc1OC	rTrxR1 inhibitor inconclusive (no result: CtBP-E1A inh, Eya2 phos inh, GALK inhibitor, Six1-Eya2 inh)
Cc1ccc(S(=O)(=O)c2nc(S(C)(=O)=O)sc2N2CCC(C(N)=O)CC2)cc1	none
O=C(N/N=C/c1ccc(N2CCCCC2)o1)c1ccccc1[N+](=O)[O-]	rTrxR1 inhibitor 10µM
COc1ccc(C(=O)Nn2c(SCC(=O)N3CCC(C)CC3)nc3ccccc3c2=O)cc1	CtBP-E1A inh -71, Six1-Eya2 inh inconclusive
CCCCc1nn2c(=O)cc(COC(=O)c3cccc(NC(=O)c4cccs4)c3)nc2s1	none (no result: CtBP-E1A inh, Eya2 phos inh, GALK inhibitor, Six1-Eya2 inh)
CCC12CN3CC(CC)(CN(C1)C3c1cc(Br)ccc1OC)C2=O (stereo not given)	none (no result: CtBP-E1A inh, Eya2 phos inh, GALK inhibitor, Six1-Eya2 inh)
CCOC(=O)C1(C)Oc2ccccc2C(C(=O)OC)=C1C(=O)OC (stereo not given)	rTrxR1 inhibitor 32µM (no result: GALK inhibitor)
COc1cc2ncnc(NCCCN3CCOCC3)c2cc1OC	none (no result: CtBP-E1A inh, GALK inhibitor)
Cc1cc(NC(=O)c2ccc(Cn3nc(C)c(Br)c3C)o2)no1	Six1-Eya2 inh -70
CC(=O)Nc1ccc(S(=O)(=O)N2CCC(C(=O)NC3CCCC3)CC2)cc1	none
O=c1oc2c(CN3CCN(CCO)CC3)c(O)ccc2cc1-c1ccccn1	rTrxR1 inhibitor 45µM
O=C(NC(=S)Nc1ccc(S(=O)(=O)N2CCCCC2)cc1)c1ccccc1	rTrxR1 inhibitor 11µM
C/C=C/C(=O)N1CC2(CC(c3cccc(NC(=O)CCCCC)c3)=NO2)C[C@H]1C(N)=O (stereo not given in full)	none (no result: CtBP-E1A inh, TrxR1 substrate, Six1-Eya2 inh, rTrxR1 inhibitor)
COC(=O)c1ccc([C@H]2Nc3ccc(S(=O)(=O)Nc4ccc(C)cc4)cc3[C@H]3C=CC[C@H]32)cc1	rTrxR1 inhibitor 50µM (no result: CtBP-E1A inh, Eya2 phos inh, GALK inhibitor, Six1-Eya2 inh)
Cc1cccc(/C=N/n2c(-c3ccccn3)n[nH]c2=S)c1	none (no result: CtBP-E1A inh, TrxR1 substrate, Six1-Eya2 inh, rTrxR1 inhibitor)
CCn1c(SCC(=O)Nc2ccc3c(c2)OCCO3)nnc1-c1ccco1	none
O=C(NCc1ccco1)c1cccc2c1C(=O)c1ccc(/C=C/c3ccccc3)cc1S2(=O)=O	rTrxR1 inhibitor 22.4µM (no result: GALK inhibitor)
Cc1ccccc1-n1c(SCC(=O)Nc2ccc(Cl)cc2Cl)nc(O)cc1=O	none (no result: CtBP-E1A inh, Eya2 phos inh, GALK inhibitor, Six1-Eya2 inh)
Oc1cccc(C2c3[nH]c4ccccc4c3CCN2Cc2ccoc2)c1 (stereo not given)	rTrxR1 inhibitor 39.8µM
C#CCOCCOCCOCCNc1nc(N2CCN(C(=O)[C@H](CCCCN)n3cc(CN)nn3)CC2)nc(N2CCN(C(=O)[C@H](CCCCN)n3cc([C@@H](N)[C@H](C)CC)nn3)CC2)n1	rTrxR1 inhibitor 44.7µM (no result: GALK inhibitor)
O=[N+]([O-])c1cc(/C=N/Nc2nc3ccccc3[nH]2)c(O)cc1O	CtBP-E1A inh -99, Six1-Eya2 inh -97
COc1ccc(NC(=O)CSc2oc(-c3ccc(C)cc3)nc2S(=O)(=O)c2ccc(C)cc2)c(OC)c1	rTrxR1 inhibitor 50µM (no result: CtBP-E1A inh, Eya2 phos inh, GALK inhibitor, Six1-Eya2 inh)
CC(C)(C)OC(=O)N1CCC(c2c(C(=O)NC3CCN(Cc4ccccc4)CC3)cnn2-c2ccc(F)cc2F)CC1	none (no result: CtBP-E1A inh, Eya2 phos inh, GALK inhibitor, Six1-Eya2 inh)
Cc1ccc(CNC(=O)c2c(C)oc3nc(C)nc(N4CCOCC4)c23)cc1	none (no result: CtBP-E1A inh, Eya2 phos inh, GALK inhibitor, Six1-Eya2 inh)
O=C1c2cccc(NCCCNCCO)c2C(=O)c2cccc(NCCCNCCO)c21	CtBP-E1A inh -79, Six1-Eya2 inh -71 (no result: Eya2 phos inh, GALK inhibitor)
C=CCn1c(SCC(=O)NCCCC)nc2scc(-c3ccco3)c2c1=O	rTrxR1 inhibitor 45µM
CCOC(=O)c1ccc(NC(=O)CC(=O)Nc2ccc3nc4n(c(=O)c3c2)CCCCC4)cc1	none (no result: CtBP-E1A inh, Eya2 phos inh, GALK inhibitor, Six1-Eya2 inh)
O=C1OC(c2ccccc2)(c2cc(Br)c(O)c(Br)c2)c2ccccc21 (stereo not given)	none (no result: Eya2 phos inh, GALK inhibitor)
NC1=C(Cl)C(=O)c2ccccc2C1=O	Six1-Eya2 inh inconclusive, rTrxR1 inhibitor 13µM (no result: Eya2 phos inh, GALK inhibitor)
CC(C)(C)n1ncc2c(=O)n(Cc3c(F)cc(Cl)cc3F)cnc21	none (no result: CtBP-E1A inh, Eya2 phos inh, GALK inhibitor, Six1-Eya2 inh)
CCCCN1C(=O)CC(Sc2ccccc2C(=O)O)C1=O (stereo not given)	rTrxR1 inhibitor 16µM
O=c1cc(Br)c(O)c(Br)cc1Br	rTrxR1 inhibitor 3.2µM (no result: Eya2 phos inh, GALK inhibitor)
